Screening data (PubChem BioAssay)
KB-V1 cytotox = KB-V1 MDR subline cytotoxicity; KB-V1 MDR cells viability, CellTiter-Glo, 72 h; Potency, µM (series often up to 46.1 µM), hits mostly cytotoxic; actives 3.4% (n = 400,000); also: potency is read from the fitted curve at half-maximal effect; nearly all actives have a fitted effect of over 60% in size
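Following 72 h at 37 degrees C with compound, KB-V1 cell viability was read by CellTiter-Glo luminescence, medium being phenol-red-free DMEM plus 10% FBS; concentration-response parameters came from normalized, curve-fitted qHTS data.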
IL1B secr inh = inhibitors of inflammasome signaling (IL-1 beta secretion); THP-1 LPS/ATP IL-1B secretion, AlphaLISA, 16 h; hits give low values; activity change, % at 57.5 µM; actives 4.7% (n = 360,000); AID 743279; in the data active = activity change below about -50%; inconclusive = mostly about -30% to -49%
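THP-1 cells pretreated 1 hr with compounds (up to 57.5 uM final), then stimulated with LPS (250 ng/mL final) plus ATP (1.25 mM final); secreted IL-1B measured by AlphaLISA after 16 hr, decreased signal indicating inhibition.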
KB-3-1 tox = kills parental KB-3-1 adenocarcinoma cells; KB-3-1 viability, CellTiter-Glo ATP luminescence, 72 h; Potency, µM (titrated, usually from 46.1 µM), actives largely listed as cytotoxic; actives 1.4% (n = 400,000); also: potency is read from the fitted curve at half-maximal effect; nearly all actives have a fitted effect of over 60% in size
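Viability of parental KB-3-1 cells, measured by CellTiter-Glo luminescence, followed a 72 h incubation at 37 °C with pinned compounds in phenol-red-free DMEM containing 10% FBS.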
HT1080-NT tox = kills 2HG-producing HT-1080-NT fibrosarcoma cells. actives 1.6% (n = 360,000). Potency, µM (top dose mostly 46.1 µM), inactives show at the highest dose activity, negative = less viability, hits mostly cytotoxic. HT-1080-NT fibrosarcoma viability, CellTiter-Glo ATP luminescence, 48 h. AID 686970;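 also: NT is the 2HG producing partner of a matched IDH1 knockdown line; potency is read from the fitted curve at half-maximal effect; 0% = DMSO-treated cells and -100% = media-only wells without cells; nearly all actives have a fitted effect of over 55% in size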
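Viability of the 2HG-overproducing fibrosarcoma line after 48 hours of compound exposure at 37 degrees C was determined by luminescence with CellTiter-Glo, and concentration-effect curves were then fitted and categorized.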
HT1080 IDH1KD tx = toxicity to HT-1080 IDH1 knockdown cells (counter line); HT-1080 IDH1 knockdown viability, ATP luminescence, 48 h; Potency, µM (series often up to 46.1 µM), for the others: top-dose activity, negative = toxicity, hits mostly cytotoxic; actives 2% (n = 360,000);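 also: potency is read from the fitted curve at half-maximal effect; 0% = DMSO wells and -100% = cell-free medium wells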
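Knockdown cells (IDH1KD HT-1080) received compounds 2 h after plating at 750 cells/well and were kept 48 h at 37 °C in 5% FBS RPMI. A CellTiter-Glo luminescence read gave % activity for curve fitting.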
* hit, by the source's call; [ ] = remark or other dose. A selection: hits, their analogues and other compounds. The true share with any hit is near 8.8%. Unless noted, calls follow the shape of the dose curve; as a rule, active = well fitted curve in the direction sought with a large enough effect; inconclusive = small, poorly fitted or top-dose-only effect, or another doubt; inactive = no such curve, though single readings can be large; an effect the other way counts as inactive or inconclusive. Unless noted, % is scaled to controls: 0 for no effect and ±100 for the full control effect.

How did O=C1Nc2ccc(Cl)cc2/C1=C/C1CC=CCC1 (configuration not stated) do in these assays?
KB-V1 cytotox: inconclusive; IL1B secr inh: -90*; KB-3-1 tox: inactive; HT1080-NT tox: inconclusive; HT1080 IDH1KD tx: inconclusive

How did COc1cc(N=Nc2ccc(Br)cc2)cc(C=O)c1O do in these assays?
KB-V1 cytotox: 15µM*; IL1B secr inh: -20; KB-3-1 tox: inconclusive; HT1080-NT tox: -16%; HT1080 IDH1KD tx: -24%

How did CCCOc1cccc(C2c3c(oc4ccc(F)cc4c3=O)C(=O)N2CCc2ccc(OC)cc2)c1 (configuration not stated) do in these assays?
KB-V1 cytotox: inactive; KB-3-1 tox: inactive

What do the screens show for `CCOC(=O)C1=CCN(S(=O)(=O)c2ccc(C)cc2)C1c1cccc2ccccc12` (configuration not stated)?
KB-V1 cytotox: inconclusive; IL1B secr inh: 23; KB-3-1 tox: inconclusive; HT1080-NT tox: -16%; HT1080 IDH1KD tx: -24%

What do the screens show for `COc1cc(OC)cc(C(=O)NNC(=O)C2CCCC2)c1`?
KB-V1 cytotox: inactive; IL1B secr inh: 4; KB-3-1 tox: inactive; HT1080-NT tox: 3%; HT1080 IDH1KD tx: -17%

How did COC(=O)c1ccccc1NC(=O)N1CCN(C(=O)c2ccco2)CC1 do in these assays?
KB-V1 cytotox: 7.3µM*; IL1B secr inh: -4; KB-3-1 tox: inconclusive; HT1080-NT tox: 0%; HT1080 IDH1KD tx: 9%

How did O=C(NCCc1csc(-c2ccc(F)cc2)n1)c1cccc(F)c1 do in these assays?
KB-V1 cytotox: inactive; KB-3-1 tox: inconclusive

Results for O=C(CCc1ccccc1)N/N=C/c1cc(Br)ccc1O ?
KB-V1 cytotox: inconclusive; IL1B secr inh: 20; KB-3-1 tox: inactive; HT1080-NT tox: inconclusive; HT1080 IDH1KD tx: inconclusive

What do the screens show for `Oc1cccc(/C=N/N(Cc2ccccc2)c2ccccc2)c1`?
KB-V1 cytotox: inconclusive; IL1B secr inh: -55*; KB-3-1 tox: inactive; HT1080-NT tox: inconclusive; HT1080 IDH1KD tx: 18µM*

What do the screens show for `C=CCn1c(SCC(=O)c2ccccc2)nnc1-c1ccc2c(c1)OCO2`?
KB-V1 cytotox: 21µM*; IL1B secr inh: 0; KB-3-1 tox: inactive; HT1080-NT tox: -2%; HT1080 IDH1KD tx: -2%

Results for COc1ccccc1Cc1c(C2CCCCC2)nc2cc(C)c(Br)c(C)n12 ?
KB-V1 cytotox: inconclusive; IL1B secr inh: 0; KB-3-1 tox: inactive; HT1080-NT tox: -11%; HT1080 IDH1KD tx: -25%

What do the screens show for `NC1=NC(=O)/C(=C\c2ccc(-c3ccccc3[N+](=O)[O-])o2)S1`?
HT1080-NT tox: 20µM*; HT1080 IDH1KD tx: inconclusive

How did Cc1ccc(C(=O)N/C(=C/c2ccc(C(C)C)cc2)C(=O)NCCCN2CCOCC2)cc1 do in these assays?
KB-V1 cytotox: inactive; IL1B secr inh: inconclusive; KB-3-1 tox: inactive; HT1080-NT tox: 6%; HT1080 IDH1KD tx: 8%

How did CCCCOC(=O)c1ccc(NC(=O)C(=O)NCc2ccccn2)cc1 do in these assays?
KB-V1 cytotox: inactive; IL1B secr inh: 21; KB-3-1 tox: inactive; HT1080-NT tox: -7%; HT1080 IDH1KD tx: 4%

Results for CCCOc1ccc(/C=N/NC(=O)CN2CCCCC2)cc1OCC ?
KB-V1 cytotox: inactive; IL1B secr inh: 0; KB-3-1 tox: inactive; HT1080-NT tox: -3%; HT1080 IDH1KD tx: -5%

Results for CCOc1ccc(CN2CCN(Cc3cc4c(cc3Cl)OCO4)CC2CCO)cc1 (configuration not stated) ?
KB-V1 cytotox: inactive; IL1B secr inh: -60*; KB-3-1 tox: inactive; HT1080-NT tox: inconclusive; HT1080 IDH1KD tx: -25%

How did CCC(=O)N1CCN(c2ccc(NC(=O)COc3ccccc3Cl)cc2)CC1 do in these assays?
KB-V1 cytotox: inconclusive; IL1B secr inh: -55*; KB-3-1 tox: inconclusive; HT1080-NT tox: inconclusive; HT1080 IDH1KD tx: -20%

What do the screens show for `CCCCCCCCCCCCCCCCCCN(CCCCCCCCCCCCCCCCCC)c1ccccc1`?
KB-V1 cytotox: inactive; KB-3-1 tox: inactive
